In PubChem BioAssay (Tox21):
Inconclusive results are not listed. Where a call stands in place of a potency, no number is given. A number with no mark means an inactive call. Calls of active or inactive are those of the source. Calls follow the shape of the dose curve; as a rule, active = well fitted cell-killing curve with a large enough effect in the repeat runs; inconclusive = weak or mixed curves, or effect the other way; inactive = flat fitted curve, though single readings scatter.

Key:
[1] = cAMP Responsive Elements (CRE) small molecule antagonists, cell-based qHTS assay: qHTS cell viability counter screen (AID 2060913); also: nearly all actives have a fitted effect of over 40% in size
Procedure, shortened: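 CRE-bla HEK293T cells were seeded in assay medium with 10% dialyzed FBS, incubated 18 hrs at 37 C, then exposed to compounds plus 0.25 uM final NKH477 for 3 hrs. Viability was read by CellTiter-Glo luminescence after 30 min, in the same wells.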

[2] = cAMP Responsive Elements (CRE) small molecule agonists, cell-based qHTS assay: qHTS cell viability counter screen (AID 2060914);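 also: viability read after 3 h of compound exposure; nearly all actives have a fitted effect of over 50% in size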
Procedure, shortened: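 HEK 293T CRE-bla; DMEM + 10% dialyzed FBS, 25 mM HEPES; 18 h pre-incubation; compound 3 h, 37 °C/5% CO2; CellTiter-Glo added after reporter read; luminescence after 30 min RT.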
Potency is read from the fitted curve at half-maximal effect.

Structure (SMILES)	Potency [1]	Potency [2]	viability change, negative = cytotoxic [1]	activity change, negative = cytotoxicity [2]
Cc1ccnc2c1NC(=O)c1cccnc1N2C1CC1	inactive	inactive		
CCCCCCCC/C=C\CCCCCCCCOCCO	79.4 µM (active)	63.1 µM (active)		
O=C1CCCCCCCCCCC1	inactive	inactive		
CCCCC(CC)C(=O)OC(C)C (stereo unspecified)	inactive	inactive		
CCN1CCN(c2cc(-c3ccc(F)cc3)c3c(n2)CCCCCC3)CC1			-3.64% [at 18.9 µM]	-20.1% [at 18.9 µM]
CCN(CC)CC1CCCCN1CC(=O)N1c2ccccc2C(=O)Nc2cccnc21 (stereo unspecified)	inactive	inactive		
NC(=Nc1ccccc1)Nc1ccccc1	inactive	inactive		
Cc1cccc(Nc2ccccc2)c1	inactive	inactive		
CCCCC(CC)CNCC(CC)CCCC (stereo unspecified)	inactive	inactive		
Cc1ccc(C(=O)O)cc1[N+](=O)[O-]	inactive	inactive		
COCCOC(=O)C1=C(C)NC(C)=C(C(=O)OC/C=C/c2ccccc2)C1c1cccc([N+](=O)[O-])c1 (stereo unspecified)	inactive	inactive		
Cc1ccc(N)nc1	inactive	inactive		
CCCCCN(CCCCC)C(=O)C(CCC(=O)O)NC(=O)c1ccc(Cl)c(Cl)c1 (stereo unspecified)	inactive	inactive		
COC(=O)Nc1nc2ccc(S(=O)c3ccccc3)cc2[nH]1 (stereo unspecified)	inactive	inactive		
CCCCCCCCCCCCCCCC(=O)OC[C@H](O)[C@H]1OC(=O)C(O)=C1O	inactive	inactive		
NC[C@H](O)c1ccc(O)c(O)c1	inactive	inactive		
Cc1ccc(C(C)C)cc1	inactive	inactive		
Oc1ccccc1-c1nnco1	inactive	inactive		
